An excerpt weighted towards active compounds, which were near 19% of everything screened.
DT40 TDP1 CPT = DT40-hTDP1 cell growth loss with CPT | chicken DT40 Tdp1-/-;hTDP1 cells + 20 nM CPT, ATP luminescence, 48 h | Potency, µM (titrated, usually from 46.2 µM), for the others: at the top dose activity change, negative = growth inhibition, actives largely listed as inhibitors | 420,000 tested, 12% active | AID 686979; also: potency is read from the fitted curve at half-maximal effect; % is scaled to controls: 0 for no effect and ±100 for the full control effect; nearly all actives have a fitted effect of over 55% in size
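Cell growth measured by CellTiter-Glo luminescence after a minimum 48 h, 37 C compound exposure with 20 nM CPT in Tdp1-knockout DT40 cells stably expressing hTDP1, seeded 400/well; qHTS titration format.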
MCF10A rereplic = inducers of DNA re-replication in MCF 10A breast cells. AID 624296. MCF 10A DNA re-replication, Hoechst nuclear intensity, 48 h. 350,000 tested, 2.9% active. Potency, µM (highest dose often 46.1 µM), for the others: top-dose activity, positive = re-replication, hits mostly activators; also: potency is read from the fitted curve at half-maximal effect; % of control where 0% means no effect; nearly all actives have a fitted effect of over 50% in size
SW480 rerep = inducers of DNA re-replication in SW480 colon cancer cells | SW480 DNA re-replication, Hoechst DNA content imaging, 48 h | Potency, µM (highest dose often 46.1 µM), without a hit: top-dose re-replication activation, most hits filed as activators | 340,000 tested, 1.8% active | AID 624297; also: potency is read from the fitted curve at half-maximal effect; % of control where 0% means no effect; nearly all actives have a fitted effect of over 55% in size
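Image-based read-out: total Hoechst fluorescence of nuclei (405 nm excitation, 500-530 nm emission), with hits raising the fraction of high-intensity nuclei. SW480 colon cells incubated 48 hr with compounds at 37 C.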
Chronic BCR inh = blocks chronic active B-cell receptor signaling. 340,000 tested, 0.05% active. ABC-DLBCL IkBa-CBG/CBR reporter, luminescence ratio, 4 h. Potency, µM (titrated, usually from 46.1 µM), without a hit: top-dose activity change, negative = inhibition, hits mostly inhibitors; active = well fitted inhibition curve with a large enough effect in the signal ratio, with a control signal flat, not every such curve was filed as active; inconclusive = small, poorly fitted or top-dose-only effect, or effect the other way, or a change in a side signal; the % refers to the signal ratio;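 also: potency is read from the fitted curve at half-maximal effect; plate controls were basal doxycycline-induced cells for no effect and cells given 10 µM MG132 for full effect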
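Cell line TMD8 (human ABC DLBCL), stably expressing tet-inducible CBG68-IkBa fusion and CBR; IMDM/0.5% FBS; cpd up to 46 uM; dox induction, 4 h, 37C/5% CO2; dual luminescence; green/red ratio; MG132 control.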
DT40 TDP1 no CPT = qHTS for Inhibitors of human tyrosyl-DNA phosphodiesterase 1 (TDP1): qHTS in cells in absence of CPT; AID 686978, 2013; Potency, µM (top dose mostly 46.2 µM), for inactives: at the top dose activity change, negative = growth inhibition, hits mostly inhibitors; 420,000 tested, 15% active; DT40 Tdp1-/- hTDP1 cells, no CPT, ATP luminescence, 48 h; also: potency is read from the fitted curve at half-maximal effect; % is scaled to controls: 0 for no effect and ±100 for the full control effect; nearly all actives have a fitted effect of over 55% in size
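Stably hTDP1-transfected Tdp1-null chicken DT40 cells were treated with library compounds minus camptothecin and grown for at least 48 hr at 37 °C, after which cellular ATP was quantified by luminescence.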
IL-1B inflam inh = inhibitors of inflammasome signaling (IL-1 beta secretion); THP-1 LPS/ATP IL-1B secretion, AlphaLISA, 16 h; stronger effect = lower value; activity change, % at 57.5 µM; 360,000 tested, 4.7% active; in the data active = activity change below about -50%; inconclusive = mostly about -30% to -49%; also: % is scaled to controls: 0 for no effect and ±100 for the full control effect
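THP-1 cells pretreated 1 hr with compounds (up to 57.5 uM final), then stimulated with LPS (250 ng/mL final) plus ATP (1.25 mM final); secreted IL-1B measured by AlphaLISA after 16 hr, decreased signal indicating inhibition.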
* = called active by the depositor; u = inconclusive; x = no result given; [ ] = dose if it differs, or a comment. Unless noted, calls follow the shape of the dose curve; as a rule, active = well fitted curve in the direction sought with a large enough effect; inconclusive = small, poorly fitted or top-dose-only effect, or another doubt; inactive = no such curve, though single readings can be large; an effect the other way counts as inactive or inconclusive.

SMILES	DT40 TDP1 CPT	MCF10A rereplic	SW480 rerep	Chronic BCR inh	DT40 TDP1 no CPT	IL-1B inflam inh
COc1ccc(C2=Nc3ccccc3N(C(=O)c3ccc4ncccc4c3)C2C(=O)NC2CCCC2)cc1 (stereo unspecified)	8.2µM*	x	x	x	9.2µM*	-6.1
COc1ccccc1Cc1c(-c2ccc(OC)c(OC)c2)nc2ccc(Br)cn12	18.4µM*	x	x	x	5.8µM*	-8.4
O=C(NCCC1=CCCCC1)C(=O)NCC(c1ccco1)N1CCN(c2ccccc2)CC1 (stereo unspecified)	11.6µM*	u	u	-3.1%	9.2µM*	30.3
COc1ccc(-c2nc3ccccc3n3c(-c4cccc(C)c4)c4c(=O)n(C)c(=O)n(C)c4c23)cc1	18.4µM*	x	x	x	-73.3%	x
CC(C)Nc1cc(N2CCCC2)ccc1[N+](=O)[O-]	u	2.5%	21.6%	5.4%	-15.8%	-1.8
CCCOc1ccc(N2C(=O)CC(NCCCN3CCC(C(N)=O)CC3)C2=O)cc1 (stereo unspecified)	25.9µM*	-5.7%	2.4%[9.22 µM]	x	u	-4.0
CCCCc1c(-c2ccc(F)cc2F)ncn1CCc1ccccc1OC	23.1µM*	x	x	x	25.9µM*	-70.9*
O=C1N(Cc2ccccc2)CC2(Br)COCOC12O (stereo unspecified)	2.31µM*	u	u	x	3.26µM*	u
COc1ccc(NC(=O)c2ccncc2)cc1S(=O)(=O)N1CCCCC1	-3.2%	x	x	x	0.6%	30.1
CCOC(=O)c1cnc2ccc(OCC)cc2c1NCCc1ccc(OC)c(OC)c1	3.26µM*	x	x	x	2.31µM*	x
CCn1c(=O)c2c(n3c(=S)[nH]nc13)-c1ccccc1CC21CCCCC1	-6.9%	3.0%	-3.6%	u	-24.6%	23.7
CCOc1cc2c(cc1O)C(=NOC)CC1C2CCC2(C)C(O)CCC12 (stereo unspecified)	0.92µM*	2.06µM*	5.8µM*	x	0.82µM*	-18.7
CCOC(=O)c1c(NC(=O)c2ccc(Br)cc2)sc2c1CCCC2	13.2%	x	x	u	-16.9%	x
CCNC(=O)C1(C)CCN(C(=O)c2cccc3ccccc23)C1 (stereo unspecified)	2.2%	x	x	x	3.1%	18.9
Nc1ccc(N2CCN(C(=O)c3ccco3)CC2)cc1	15.8µM*	u	2.0%	1.2%	18.4µM*	5.8
O=C(O)COc1ccccc1/C=N/NC(=O)CSc1nc2ccccc2n1Cc1ccc(Cl)cc1	2.8%	-2.2%	-28.7%	6.5%	-2.9%	22.6
C=CCN(C(=O)CCC(=O)O)C1CC(=O)N(c2ccc(OCCC)cc2)C1=O (stereo unspecified)	23.1µM*	-0.4%	0.8%	-0.5%	25.9µM*	5.3
CSc1ccc(NC(=O)NN(c2ccccc2)C2CCS(=O)(=O)C2)cc1 (stereo unspecified)	1.6%	x	x	x	-28.1%	2.8
Cn1cccc1C1NC(=O)c2c(sc3c2CCC(C(C)(C)C)C3)N1 (stereo unspecified)	-29.7%	u	16.5%	21.9%	18.4µM*	u
CC(C)(C)c1oc(C(=O)O)cc1CN1CCOCC1	2.6%	-6.1%	-2.3%	7.3%	-15.5%	13.8
COc1ccc(Br)cc1S(=O)(=O)Nc1cc(-c2cn3ccccc3n2)ccc1C	u	x	x	x	13µM*	x
O=C(NCC(c1ccco1)N1CCN(c2ccc(F)cc2)CC1)c1cccs1 (stereo unspecified)	u	-7.5%	u	-0.2%	u	-1.4
C[C@H](CO)N1C[C@H](C)[C@@H](CN(C)S(=O)(=O)c2ccccc2)Oc2c(NC(=O)NC3CCCCC3)cccc2C1=O	18.4µM*	-1.2%	-0.1%	0.7%	u	-50.8*
Cc1ccc(C(=O)/C=C/c2ccc3c(c2)OCO3)o1	18.4µM*	u	27.3%	u	20.6µM*	-50.4*
COc1cc2ccc(=O)oc2cc1O	u	u	14.6µM*	7.2%	-5.5%	19.1

Assay outcomes deposited in PubChem BioAssay by National Center for Advancing Translational Sciences (NCATS).
